This is a sample that favours compounds with a hit; in the whole collection about 7.5% have one here.
NPC1 prom act: qHTS Assay for NPC1 Promoter Activators; Huh7 NPC1 promoter luciferase reporter, 24 h; Potency, µM (doses to about 9.22 µM), inactives show at the highest dose activation, usual class: activators; actives 2.4% (n = 320,000); AID 485313, 2010; further: % of control where 0% means no effect; nearly all actives have a fitted effect of over 60% in size
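Compounds in DMSO were transferred onto Huh7 NPC1-luciferase reporter cells pre-incubated 2 h; after 24 h at 37 °C, Amplite reagent was dispensed and luminescence recorded 10 min later.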
ELG1 genotox: qHTS screen for small molecules that induce genotoxicity in human embryonic kidney (HEK293T) cells expressing luciferase-tagged ELG1; HEK293T ELG1-luciferase reporter, luminescence, 16 h; Potency, µM (highest dose often 46 µM), for the others: at the highest dose activity change, positive = activation, hits mostly activators; actives 1.3% (n = 330,000); AID 504466, 2011; further: % of control where 0% means no effect; nearly all actives have a fitted effect of over 60% in size
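Reporter readout depends on ELG1 protein level, which increases with genetic stress. After 16 hr compound exposure at 37 °C, luciferase activity was quantified using ONE-Glo.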
SMN2 splice enh: qHTS Assay for Enhancers of SMN2 Splice Variant Expression; HEK293 SMN2-luciferase splicing reporter, luminescence, 30-36 h; Potency, µM (titrated, usually from 46.1 µM), inactives show at the highest dose activity change, positive = activation, most hits filed as activators; actives 2.8% (n = 210,000); AID 1458, 2008; further: % of control where 0% means no effect; nearly all actives have a fitted effect of over 55% in size
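HEK293 cells carry an SMN2 minigene-luciferase reporter in which exon 7 inclusion puts luciferase in frame. Cells were seeded at 2000 cells/well, attached for 10-12 hours, then exposed to compounds for 30-36 hours at 37C before ONE-Glo luminescence.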
FLuc counter: qHTS profiling assay for firefly luciferase inhibitor/activator using purifed enzyme and Km concentrations of substrates (counterscreen for miR-21 project); Luciferin 4-monooxygenase (Photinus pyralis), P08659; purified FLuc, Km substrates, luminescence inhibition; Potency, µM (doses to about 57.5 µM), inactives show at the highest dose activity change, negative = inhibition, most hits filed as inhibitors; actives 6.9% (n = 360,000);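 further: plate controls were vehicle for no effect and reference inhibitor for full effect; nearly all actives have a fitted effect of over 55% in size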
Target sequence (P08659 whole entry, looked up): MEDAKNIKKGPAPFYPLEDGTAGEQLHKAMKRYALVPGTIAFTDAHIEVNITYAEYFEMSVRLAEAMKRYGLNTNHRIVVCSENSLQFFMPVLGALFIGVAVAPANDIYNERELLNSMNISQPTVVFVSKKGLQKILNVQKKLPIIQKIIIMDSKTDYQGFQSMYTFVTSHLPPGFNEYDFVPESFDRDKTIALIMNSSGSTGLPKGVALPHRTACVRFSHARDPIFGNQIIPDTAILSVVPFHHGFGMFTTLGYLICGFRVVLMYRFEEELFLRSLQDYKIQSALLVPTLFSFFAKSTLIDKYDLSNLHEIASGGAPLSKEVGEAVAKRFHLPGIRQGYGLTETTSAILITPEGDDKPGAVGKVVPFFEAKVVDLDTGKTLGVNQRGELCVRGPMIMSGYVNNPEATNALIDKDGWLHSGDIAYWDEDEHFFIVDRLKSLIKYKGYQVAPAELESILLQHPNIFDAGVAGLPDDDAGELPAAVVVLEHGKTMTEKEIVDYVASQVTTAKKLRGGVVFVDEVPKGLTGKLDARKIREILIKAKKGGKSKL
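Purified P. pyralis luciferase (10nM final) with 10uM D-luciferin and 10uM ATP (Km levels) in 50mM Tris acetate pH 7.5, 10mM Mg acetate, 0.01% Tween-20, 0.05% BSA; qHTS 6-point titration, ~60 µM downward; luminescence read.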
Rab9 prom act: qHTS Assay for Rab9 Promoter Activators; Huh7 Rab9 promoter-luciferase reporter, luminescence, 24 h; Potency, µM (doses to about 9.22 µM), for inactives: top-dose activation, negative = inhibition, most hits filed as activators; actives 2.8% (n = 320,000); AID 485297, 2010; further: % of control where 0% means no effect; nearly all actives have a fitted effect of over 60% in size
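Promoter activation is measured as luciferase luminescence in Huh7 cells stably transfected with a Rab9 promoter–luciferase construct, following 24 h compound exposure at 37 °C and 10 min reagent incubation at ambient temperature.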
KinaseGlo FLuc: Counterscreen for Luciferase (Kinase-Glo TM) Inhibition | Luciferin 4-monooxygenase (Photuris pensylvanica), Q27757 | Kinase-Glo luciferase, ATP luminescence, 8 min | Potency, µM (highest dose often 38.3 µM), inactives show at the highest dose activity change, negative = inhibition, most hits filed as inhibitors | actives 0.28% (n = 200,000) | AID 1379, 2008; further: on the % scale 0 is the no-effect control and ±100 the full control effect; nearly all actives have a fitted effect of over 60% in size
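Light output from Kinase-Glo luciferase with luciferin and 10 uM ATP in 50 mM imidazole pH 7.2, KCl, MgCl2, Tween 20, BSA; compound pin-delivered, 8-min ambient incubation, then luminescence read.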
* = called active by the depositor; ? = inconclusive; nt = no result given; [ ] = remark or other dose. The call rests on the fitted dose curve; in most records, active means well fitted curve in the direction sought with a large enough effect; inconclusive means small, poorly fitted or top-dose-only effect, or another doubt; inactive means no such curve, though single readings can be large; an effect the other way counts as inactive or inconclusive. Potency means the concentration at half of the fitted maximal effect.

SMILES | NPC1 prom act | ELG1 genotox | SMN2 splice enh | FLuc counter | Rab9 prom act | KinaseGlo FLuc
Cc1cc(C)c2c(=O)cc(C(=O)Nc3sc4c(c3C#N)CCCC4)oc2c1 | nt | nt | -3.8% | ? | nt | nt
Cn1cccc1C(=O)C(=O)Nc1ccccc1 | 0.562µM* | ? | 12.6µM* | 5.36µM* | 0.631µM* | 12.6µM*
O=C(Cc1ccccc1)N(Cc1cccnc1)c1nc2c(F)cccc2s1 | nt | nt | nt | -9.0% | nt | nt
Cc1cc(N2CCOCC2)nc2ccc(NC(=O)CCC(=O)N3CCC(C)CC3)cc12 | ? | 7.1% | nt | 12µM* | 4.47µM* | nt
COc1cccc(/C=C2\SC(=O)N(CCC(=O)NC3CCS(=O)(=O)C3)C2=O)c1 (stereo unspecified) | 12.0% | 13.4% | nt | ? | 10.9% | nt
Cc1cc(=O)oc2cc(OC(=O)c3ccco3)ccc12 | 0.0% | 0.3% | nt | 16.9µM* | -8.0% | -10.8%
O=C(/C=C/c1ccc(Cl)cc1)NC1CC2CCC1C2 (stereo unspecified) | 6.9% | ? | 3.4% | 23.9µM* | 11.1% | -2.4%
COC(=O)Cn1c2nc3ccccc3nc2c2cccc(C)c21 | 0.2% | -2.9% | nt | -3.1% | -3.8% | nt
CN(C1CCCCC1)S(=O)(=O)c1ccc(F)c(C(=O)Nc2ccc(C(F)(F)F)cc2)c1 | nt | nt | nt | -2.2% | nt | nt
Nc1sc(-c2ccccc2)c(Cc2ccccc2)c1C(=O)O | -4.9% | 1.3% | -52.8% | 16.9µM* | -1.0% | -0.2%
COc1ccccc1CCNC(=O)c1ccc(-c2nc(CSc3ccc(C)cc3)c(C)o2)cc1 | nt | nt | nt | -12.2% | nt | nt
COc1ccccc1CNC(=O)CCCN1C(=O)CSc2c1c(C)nn2-c1ccccc1 | nt | nt | nt | -1.2% | nt | nt
COC(=O)c1c(NC(=O)c2cccs2)sc2c1CCC(C)C2 (stereo unspecified) | ? | 15.2% | 15.0% | 10.7µM* | ? | 1.0%
COc1ccc2cc(-c3nnc(Nc4ccccc4)s3)c(=O)oc2c1 | nt | nt | nt | 2.3% | nt | nt
CC(C)(C)c1ccc(C(=O)COC(=O)CN2C(=O)NC3(CCCC3)C2=O)cc1 | -2.9% | 5.2% | nt | 8.49µM* | 0.3% | nt
O=C(Nc1cccnc1)c1ccc(CSc2ccccc2)cc1 | 1.9% | 9.3% | nt | -15.5% | 24.0% | nt
COc1cccc(CNC(=O)C2CCC(=O)N(C3CC3)C2)c1OC (stereo unspecified) | 1.3% | -2.0% | nt | 0.6% | 0.1% | nt
O=C(O)c1ccccc1C(=O)Nc1ccc(Br)c2cccnc12 | -0.9% | 5.6% | 2.0% | 23.9µM* | 2.9% | 5.0%
COc1ccc([N+](=O)[O-])cc1C(=O)Nc1ccc(OCC(=O)N2CCOCC2)cc1 | 0.4% | 0.3% | -4.6% | -12.1% | -4.4% | 0.3%
Cc1sc2ncn(CC(=O)N3CCN(c4ccccc4)CC3)c(=O)c2c1S(=O)(=O)N1CCC(C)CC1 | nt | nt | -13.2% | -12.6% | nt | nt
CCCC1CCc2c(sc(NC(=O)c3cccs3)c2C(N)=O)C1 (stereo unspecified) | ? | 4.6% | 3.9% | 3.38µM* | ? | -0.9%
Cc1ccc(/C=C/C(=O)Nc2ccc(S(N)(=O)=O)cc2)o1 | -0.9% | -0.8% | -5.1% | ? | -2.4% | -2.9%
CN1CCN(CCNC(=O)c2cnn(-c3ccc(Cl)cc3)c2C2CCN(C(=O)OC(C)(C)C)CC2)CC1 | nt | nt | nt | -0.3% | nt | nt
c1ccc(-c2cc3n(c2)CCc2ccccc2-3)cc1 | 3.55µM* | -5.8% | 11.2µM* | 4.78µM* | 3.16µM* | -0.8%
O=C(CCC(=O)c1ccc[nH]1)c1ccc(Cl)cc1 | 3.16µM* | 8.2µM* | ? | 12µM* | 1.58µM* | -5.1%
COc1ccccc1N1CCN(C(=O)c2cc(-c3ccc(C)c(F)c3)on2)CC1 | nt | nt | nt | -15.6% | nt | nt
